Results on 32 compounds are retold here after the supplement of paper PMC12669797.

Structures are written as SMILES. Structures can show the parent of a compound that is named as a salt. ± gives the standard deviation of the averaged measurements.

For the assay, the system named is ES2. The experiment in a line: cell viability relative to DMSO control (MTS) (fraction of DMSO control); higher = more viable cells / less growth inhibition. The settings on record: 10 µM; 48 h. The procedure, abridged:
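TOV-21G and ES2 clear cell carcinoma cells were seeded at 5000 cells per well in 96-well plates and grown for 24 h. Cells then received a 367-compound […] library at 10 µM final concentration, with DMSO in control wells. After 48 h, viability was read by MTS assay (CellTiter 96 AQueous One Solution) following the maker's protocol. Cell viability is expressed as a fraction of the DMSO control.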
Turning to `CCC(=C/[C@H](C)C/C=C/C(C)=C/[C@@H](C)C(=O)[C@@H](C)[C@H](O)[C@@H](C)C/C(C)=C/C(=O)O)/C=C/[C@@H]1OC(=O)C=C[C@@H]1C` [Leptomycin B*], the cell viability is 0.406.
In turn, `c1cc(CN2CCCNCCNCCCNCC2)ccc1CN1CCCNCCNCCCNCC1` [AMD3100 octahydrochloride] returned a cell viability of 1.4.
With `CO[C@@]12[C@H](COC(N)=O)C3=C(C(=O)C(C)=C(N)C3=O)N1C[C@@H]1N[C@@H]12` [Mitomycin C], the cell viability was 0.35.
The compound `COc1cc(O)c(CC=C(C)C)c(O)c1C(=O)/C=C/c1ccc(O)cc1` [Xanthohumol] gave a cell viability of 1.07.
Then `COc1cccc2c1C(=O)c1c(O)c3c(c(O)c1C2=O)C[C@@](O)(C(=O)CO)C[C@@H]3O[C@H]1C[C@H](N)[C@H](O)[C@H](C)O1` [Doxorubicin, HCl], with 0.312; and `O=Cc1ccc(N2CCOCC2)cc1O`, with 1.07.
The figure for `C[C@@H]1C[C@H]2O[C@@H]2/C=C\C=C\C(=O)Cc2c(Cl)c(O)cc(O)c2C(=O)O1` [Radicicol] is 0.533; for `Nc1ncn([C@H]2C[C@H](O)[C@@H](CO)O2)c(=O)n1` [Decitabine] it is 0.757.
The figure for `COc1ccc([C@@H]2Sc3ccccc3N(CCN(C)C)C(=O)[C@@H]2OC(C)=O)cc1` [Diltiazem] is 0.858; for `C/C=C/C/C=C/CCC(=O)[C@H]1O[C@H]1C(N)=O` [Cerulenin] it is 1.4.
With `C[C@@H]1C[C@H]2[C@@H]3CCC4=CC(=O)C=C[C@]4(C)[C@@]3(F)[C@@H](O)C[C@]2(C)[C@@]1(O)C(=O)CO` [Dexamethasone], the cell viability was determined as 1.01.
Then `Cc1cc([N+](=O)[O-])ccc1NS(=O)(=O)c1cc(Cl)ccc1Cl`, with 0.894; and `CO[C@@H]1[C@H](OC(=O)/C=C/C=C/C=C/C=C/C(=O)O)CC[C@]2(CO2)[C@H]1[C@@]1(C)O[C@@H]1CC=C(C)C` [Fumagillin], with 0.91; and `CC(C)C[C@@H](N)[C@H](O)C(=O)N[C@H](C(=O)N[C@H](C(=O)N[C@@H](CC(=O)O)C(=O)O)C(C)C)C(C)C` [Amastatin], with 0.963.
`C[C@]1(c2nc3c(C(N)=O)cccc3[nH]2)CCCN1` [ABT-888 (Veliparib)] had a cell viability of 0.897.
Then `CCCCC[C@H](CC(=O)NO)C(=O)N[C@H](C(=O)N1CCC[C@H]1CO)C(C)C` [Actinonin], with 1.
The figure for `CCN1/C(=C/C(C)=O)Sc2ccc(OC)cc21` is 0.857.
Then `O=C(Nc1cccc2cccnc12)c1ccc(N2C(=O)[C@@H]3[C@H](C2=O)[C@@H]2C=C[C@H]3C2)cc1` [IWR-1-endo], with 0.998; and `COc1c(C=O)c(O)cc2c1C(=O)c1ccccc1C2=O` [Damnacanthal], with 1.05 ± 0.021; and `O=c1cc(-c2ccccc2)oc2cc(O)c(O)c(O)c12` [Baicalein], with 0.916.
`OC[C@H]1NC[C@H](O)[C@@H](O)[C@@H]1O` [Deoxynojirimycin] showed a cell viability of 1.02.
Consider `CN(C)S(=O)(=O)c1ccc2c(c1)/C(=C/c1cc3c([nH]1)CCCC3)C(=O)N2`, for which the cell viability came out at 1.03.
Then `COc1cc2nccc(Oc3ccc(NC(=S)NC(=O)c4ccccc4C)cc3)c2cc1OC` [PDGF receptor tyrosine kinase inhibitor V], with 0.874; and `COc1cc2ncnc(Nc3ccc(F)c(Cl)c3)c2cc1OCCCN1CCOCC1` [gefitinib], with 0.825.
The figure for `Nc1cccc2c1CN(C1CCC(=O)NC1=O)C2=O` (configuration not stated) [lenalidomide] is 0.928; for `Cc1nc(Nc2ncc(C(=O)Nc3c(C)cccc3Cl)s2)cc(N2CCN(CCO)CC2)n1` [dasatinib] it is 0.608; for `COc1cc2ncnc(Nc3ccc(NC(=O)c4ccccc4)cc3)c2cc1OC` [Aurora kinase inhibitor II] it is 1.09.
Then `CC[C@]1(O)C[C@@H]2CN(CCc3c([nH]c4ccccc34)[C@@](C(=O)OC)(c3cc4c(cc3OC)N(C)[C@H]3[C@@](O)(C(=O)OC)[C@H](OC(C)=O)[C@]5(CC)C=CCN6CC[C@]43[C@@H]65)C2)C1` [Vinblastine sulfate], with 0.52; and `CCCCN1C(=O)C2Cc3c([nH]c4ccccc34)C(c3cccc(O)c3)N2C1=O` (configuration not stated), with 0.368; and `CC1(C)CCC(C)(C)c2cc(NC(=O)c3ccc(C(=O)O)cc3)ccc21` [tamibarotene], with 1.16.
Regarding `O=C1CCC(N2C(=O)c3ccccc3C2=O)C(=O)N1` (configuration not stated) [thalidomide], the cell viability worked out at 0.958.
Then `C[C@@H](Oc1cc(-c2cnn(C3CCNCC3)c2)cnc1N)c1c(Cl)ccc(F)c1Cl` [crizotinib], with 0.34.
